According to the supplement of paper PMC11417369:
± gives the standard deviation of the averaged measurements. The full ranking holds about 25,000 sequences; the median of “ln(normalized median fluorescence intensity)” is about 8.6, and the highest 2% start at about 10. The entries come from a sample that favours the highest values as a whole.

system: PfAP2-EXP AP2 domain (GST-tagged); test: gcPBM binding intensity (ln(normalized median fluorescence intensity)); higher = stronger DNA binding
Method in brief: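 For binding intensity, the highest Masliner-normalised natural-log median intensity across replicate spots of either probe orientation was taken. Protein bound to the array was stained with Alexa488 anti-GST antibody and scanned at 488 nm. The protein, GST-tagged P. falciparum DNA-binding domains from E. coli at about 25 μg on average, had been applied for 1 h to an Agilent 4 × 180k array of primer-extended double-stranded 36-bp intergenic genomic probes and negative controls.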

Sequence	gcPBM binding intensity (ln)
AATACAATATAAAGGTGTACATATATATATATATAT [XGTACX_site68]	10.1 ± 0.48
TAAAAGAAATATACATGTACATAAATATATATATAT [XGTACX_site1276]	9.86 ± 0.2
ATAAATAAATAAGTACATATATATATGTATATATAT [TGCATGCA_negctrl_site223]	8.775 ± 0.021
AAAAAAAAAAAAATCACACATATGTATTTATATATA [CACACA_site5790]	8.21 ± 0.46
ATATATATATATTCCACACACACACTAATAAAAAAA [CACACA_site9214]	9.94 ± 0.16
TATACACCCGGACACACACACATATATATATATATA [CACACA_site5030]	10.1 ± 0.54
TTTTCATTCAATTATATTTATATATATATATATATA [GTGCAC_negctrl_site538]	10.2 ± 0.44
ATTTTGTTATTATATATATATATATATATATATATA [XGTACX_negctrl_site590]	10.3 ± 0.57
TACATATATTATTGCACACATATAAAATACCCCCAA [CACACA_site3895]	9.55 ± 0.52
TATAATCATAAATACACACACATATATATATATATA [CACACA_site5224]	10.2 ± 0.42
TACATGCATTTCTCATGTACATAATTTTCCCATATT [XGTACX_site5158]	8.81 ± 0.4
TATATATACATATACACACACACACCCATATATATA [CACACA_site2246]	8.84 ± 0.39
TTTTCATTTTTCTTTACACACATATATATATATATA [CACACA_site2236]	10.2 ± 0.31
GCATCCCTTTTTATGTGTACATACAAAGGCAATTAC [XGTACX_site6977]	8.86 ± 0.33
TTTAATATGTATTTTTTTTTTTTTTTTTTTTTTTTT [XGTACX_negctrl_site440]	9.06 ± 0.085
TCAATTTTACTTGTTTGTACATAAAATAATAAGGTT [XGTACX_site3732]	8.44 ± 0.47
AATGTATATATATATATATATATATATATTTATTTA [CACACA_negctrl_site113]	8.43 ± 0.14
ATTTTTTATTGTTATAAAAAAAAAATTAAACAATTA [CACACA_negctrl_site1077]	8.19 ± 0.46
ATAGAAATAAAATAAAATAAAAAAAAAATAATGAAA [CACACA_negctrl_site1565]	8.64 ± 0.43
ATAAAATCAAAATATACACACAAGGGGGAAAATCAA [CACACA_site2809]	8.96 ± 0.42
GGATATAACAAACACACACACACATATATATATATT [CACACA_site4141]	8.59 ± 0.19
ACATAAATAAATTAATGTACATATATATTTGTATAT [XGTACX_site3160]	8.36 ± 0.28
GTAATATATACAAAATGTACAAAACAATAACATGAT [XGTACX_site8575]	8.8 ± 0.39
TAAATATATATATACACACACATACACAAAAAAAAA [CACACA_site3580]	8.73 ± 0.42
ATATATATATATATATGTACTTATTTATATATTTAT [XGTACX_site7811]	10.1 ± 0.25

Sequence	gcPBM binding intensity (ln)
AGACGAAAATAATAAAGTACTAAAAAAAAAAAAAAA [XGTACX_site927]	8.14 ± 0.51
TTACAAATATTATAATGTACCCATTTTTTTTGCCTT [XGTACX_site6612]	8.47 ± 0.39
TAAGTTTTGTTCTTTTGTACATATAAGTATAGATCG [XGTACX_site4735]	8.48 ± 0.33
ATATATATATATATATGTACATATTATTCTCATTGT [XGTACX_site6259]	9.88 ± 0.28
ATAATCTGACAAATGTGTACACATATATATATATAT [XGTACX_site2379]	10.3 ± 0.34
GTATATATGTATATGTGTACACATATTCTTAACTCA [XGTACX_site309]	8.88 ± 0.33
AAATTAAAATAATAATTCTACAAATTAATTTATCAT [XGTACX_negctrl_site44]	7.97 ± 0.49
TACATATTTTATAGCACACAAATAATAATATGTAGT [CACACA_site688]	8.68 ± 0.31
TTTTTTTTTTTTTACACACCCAAATCACATACATAT [CACACA_site6089]	8.59 ± 0.44
TTTTTTTTTTTTTTTACACACAAATGTATACTATAT [CACACA_site1787]	8.46 ± 0.43
AATACATACATACATACATGCATATATATATATATA [TGCATGCA_site462]	10.2 ± 0.14
TAATATTGACTATATACACACATATATATATATATA [CACACA_site575]	10.2 ± 0.28
ATGTATGTATATACTTGTACATATTCATATTAGTAT [XGTACX_site1118]	8.45 ± 0.35
TTTGTCATTTTATTATGTACTCAGCATATAGGGGGG [XGTACX_site505]	10.7 ± 0.13
ATGATATTATAAAAAAGTACATATGTATATAATTAT [XGTACX_site7652]	8.88 ± 0.45
TAAAAAGGAAAACACACACACACATATATATATATA [CACACA_site3588]	10.2 ± 0.16
TAATATTGACTATATACACACATATAAATATAAATA [CACACA_site6414]	8.4 ± 0.33
ATTTATTTTATTTTCACACACAAAAATAAATATCCG [CACACA_site2414]	8.44 ± 0.44
ATATTTCAAAATGAAAGTACATATAAAAATTATACA [XGTACX_site3787]	8.31 ± 0.29
AAAAAAAAAAAAAACACACATACATACATACATATA [CACACA_site4121]	8.55 ± 0.16
TTTAAGCAAAAACACACACACATATATATATATATA [CACACA_site349]	10.1 ± 0.41
ATATATATATATATATGTACTTATGTCATCATTAAA [XGTACX_site5316]	10.3 ± 0.35
TAGAAATATATTTATTGTACATTGTATATATTATAT [XGTACX_site7584]	8.35 ± 0.48
ATTATTTTAATAAAACGTACAAAATATAAATCAAAA [XGTACX_site3770]	8.73 ± 0.45
ATTATATAGAATTGTACATGCGAATTGTATAACGAT [TGCATGCA_site125]	9.31 ± 0.57

Sequence	gcPBM binding intensity (ln)
ACACATATATATTATTATTATATAATATATATATAT [CACACA_negctrl_site1545]	9.21 ± 0.15
CACCCACACCAACACACACACATATATATATATATA [CACACA_site362]	10.4 ± 0.2
AAAAAAAAGGAAAATAAAAATAAAAAAAAATAATAA [XGTACX_negctrl_site601]	8.53 ± 0.52
TATATACTTTATAAATGTACATATAATGTATTATTT [XGTACX_site7313]	8.34 ± 0.42
AATAAATATATATACACACCCATATATATATATATA [CACACA_site2595]	10.1 ± 0.42
TGTATGTTTATTTATCGTACATATATATATATATAT [XGTACX_site7315]	10.2 ± 0.18
AAAAGCACAAAAAATACACACACAAAAAATAAAAAA [CACACA_site8545]	8.5 ± 0.57
AATATATAAACACGTACACACACATATATGTATATA [CACACA_site9168]	8.73 ± 0.43
TAATTATATGTATACACACACATACATTTACATAAC [CACACA_site3238]	8.66 ± 0.52
AAAAATAAAAGGTGTGCACACAAAAATATATATATA [CACACA_site8507]	9.74
ACTAATTACTATAAAACACACATATATTTATTTATA [CACACA_site7263]	8.51 ± 0.34
TATATATAAAGGTGTACACATATATATATATCTGTA [CACACA_site5311]	8.45 ± 0.17
CATATAATATAATTATGTACATATATAATAATATAC [XGTACX_site5278]	8.47 ± 0.29
TTTATTATCTTATTCACACACATATATAAATATGTA [CACACA_site7369]	8.58 ± 0.4
CATATATAGATATATACACACATACATACATACATA [CACACA_site7748]	8.55 ± 0.38
TATATGTAAATGGACACACACATATATATATATATA [CACACA_site3659]	10.1 ± 0.36
AAGGATCACCCACAAACACACATATATATATATATA [CACACA_site559]	10.4 ± 0.16
TATATATATATATAATGTACATAATAATAATACATC [XGTACX_site5587]	9.84 ± 0.26
GTGAAATGGAAAAAAAGTACAGATTACATAAGTATT [XGTACX_site6355]	8.64 ± 0.42
TAATTAAGAATATATAGTACATAGTTGAAAAACTTT [XGTACX_site6359]	8.41 ± 0.33
TTATTATATAAAATAAATAACAAAAAAAATAAAATA [GTGCAC_negctrl_site548]	8.45 ± 0.43
ATTTATGTTATTGTATGTACACAATATAATGTTATT [XGTACX_site5657]	8.56 ± 0.32
ATAAAAATATTATAAGCACACATATATATATATATA [CACACA_site8781]	10.2 ± 0.34
TAAGGAAAAAGAAAAAGTACATTATATAATAAATAG [XGTACX_site3282]	8.71 ± 0.46
CCATAAAAAGGATACACACACACACCCACATATATA [CACACA_site903]	8.71 ± 0.45

Sequence	gcPBM binding intensity (ln)
AAGAAAAACTTATATATATATATATATATATATATA [TGCATGCA_negctrl_site466]	10.3 ± 0.29
ATACAAAAGGGGAATACACACACATATATATATATA [CACACA_site8694]	10.1 ± 0.33
AATACATACATATATACATGCATACATATAAATATA [TGCATGCA_site674]	8.64 ± 0.35
AGTATATTAATATAATGTACAAACGTTTATTTTGTA [XGTACX_site5980]	8.59 ± 0.42
TATACATACATACATACACACACACCGATATATACA [CACACA_site8184]	8.78 ± 0.42
TTAATATATTTTAAAAGTACATAATATTATTTTTTA [XGTACX_site3642]	8.04 ± 0.26
ATATATATATATATGTGTACATATGTATATATATCT [XGTACX_site2930]	10.1 ± 0.4
TTTTCTACATCTTGTTGTACGAAAAATAAAAAAAAT [XGTACX_site4620]	8.72 ± 0.47
TACAAAAAAAAATAAAATACATATATATATATATAT [XGTACX_negctrl_site608]	10.3 ± 0.18
AAAAAAAAAAAAAGTACACACATACATATAAATATA [CACACA_site8533]	8.48 ± 0.4
TGAACTCACGAGCACACACACACATATATATATATA [CACACA_site8248]	10.2 ± 0.34
GTAAGAAACGGACACACACACATATATATATATATA [CACACA_site4593]	10.2 ± 0.23
AGGCACTTATAATAATGTACATAAATAAAAAGAAAA [XGTACX_site6037]	8.81 ± 0.35
TATAAATATACACCCACACACATATATAAATAAATA [CACACA_site7717]	8.93 ± 0.79
AAAATAAATATAAAATGTACTTATATATATATATAT [XGTACX_site7803]	9.97 ± 0.47
ATATATTTATATTTGTGTACATATTTATTATATTTA [XGTACX_site404]	8.46 ± 0.28
AAAAGGAACAGACACACACACATATATAAATATGTA [CACACA_site7656]	8.4 ± 0.59
TATTCTAGTCTGCTTACACACATATTTATATTTATA [CACACA_site7432]	8.81 ± 0.54
TATATATATTTATAATGTACACATATATGTAAATAT [XGTACX_site3695]	8.51 ± 0.2
GATCACTGAATAAAGGCACACATCTGACTAATTTTT [CACACA_site66]	8.36 ± 0.39
TATTTTTAAATATAAAGTACTTATATTAACTACGAA [XGTACX_site1524]	8.27 ± 0.29
TCTTAATATGGTAATACACACTAATATACTTTTGTT [CACACA_site4969]	8.55 ± 0.31
TAAAATTTAAGTTATACACACTTAAGTAACATCATC [CACACA_site6395]	8.72 ± 0.37
TTTTTGTTTTTGTTTTGTACTCATACATACTATCAT [XGTACX_site4210]	8.99 ± 0.44
